# The list is not random: actives were taken first. Their share in the collection is about 0.52%.
# Vif-APOBEC3G blk: blocks the Vif interaction with human APOBEC3G; Q9HC16; HeLa A3G-eYFP + Vif (tagged APOBEC3G with the HIV-1 protein that degrades it), YFP fluorescence, overnight; Potency, µM (top dose mostly 46.1 µM), for inactives: at the top dose activity, negative = active, most hits filed as inhibitors; actives 0.076% (n = 410,000); note: % is set by controls: 0 for no effect and ±100 for the full control effect; nearly all actives have a fitted effect of over 60% in size
# Target sequence (Q9HC16 whole entry, looked up): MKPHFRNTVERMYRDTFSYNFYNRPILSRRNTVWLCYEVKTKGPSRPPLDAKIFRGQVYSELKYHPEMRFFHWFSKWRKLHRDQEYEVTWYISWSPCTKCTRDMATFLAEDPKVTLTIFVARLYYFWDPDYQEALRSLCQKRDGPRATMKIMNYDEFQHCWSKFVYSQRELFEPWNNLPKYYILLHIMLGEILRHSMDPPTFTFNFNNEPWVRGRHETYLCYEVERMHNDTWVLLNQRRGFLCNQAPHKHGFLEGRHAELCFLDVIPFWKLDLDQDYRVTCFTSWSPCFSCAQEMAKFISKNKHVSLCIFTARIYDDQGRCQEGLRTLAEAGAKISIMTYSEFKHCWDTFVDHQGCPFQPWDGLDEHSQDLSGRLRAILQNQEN
#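 Read-out is eYFP fluorescence (Ex 488/Em 500-530) from Vif-expressing HeLa A3G-eYFP cells; more signal means A3G escaped Vif-mediated degradation. Cells plated overnight, compound pinned in, incubated overnight at 37 deg C.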
# Epigenetic derep: derepresses silenced GFP reporter in murine cells. murine LDR cells, GFP reporter derepression, 30 h. actives 0.2% (n = 280,000). AID 1865. Potency, µM (titrated, usually from 53.9 µM), for the others: at the top dose GFP activation, actives largely listed as activators; note: % of control where 0% means no effect; nearly all actives have a fitted effect of over 60% in size
#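 Readout is the number of GFP-expressing murine LDR cells, counted by cytometry following washing. Cells were treated with compound for 30 h at 37 C; the stably integrated CMV-GFP locus is normally silent.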
# Vif-A3F inh: blocks the Vif interaction with APOBEC3F. HeLa A3F-eYFP + Vif (tagged APOBEC3F with the HIV-1 protein that degrades it), YFP fluorescence increase. actives 0.2% (n = 390,000). Potency, µM (series often up to 46.1 µM), without a hit: at the top dose activity, negative = active; note: % of control where 0% means no effect; nearly all actives have a fitted effect of over 65% in size
#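 HeLa cells stably expressing A3F-eYFP plus Vif, plated and incubated overnight at 37 deg C, then exposed to compounds overnight at 37 deg C. Blocked degradation read as raised yellow fluorescence (Ex 488/Em 500-530).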
# PINK1 modulator: changes PINK1 expression; PINK1 immunofluorescence, high-content cytometry, 24 h; AID 624263; actives 0.2% (n = 410,000); Potency, µM (series often up to 76.6 µM), for the others: top-dose activation (PINK1 increase), usual class: activators; active = well fitted activation curve with a large enough effect; inconclusive = small, poorly fitted or top-dose-only effect; cell line not stated here; note: % of control where 0% means no effect; nearly all actives have a fitted effect of over 65% in size
#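 Measures PINK1 amount and localization on or inside mitochondria by immunofluorescence. Stable cells get compounds at 5 concentrations for 24 hours before fixation and staining; CCCP controls included.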
# An asterisk follows results filed as active; ? = inconclusive; / = no result given. Unless noted, calls come from the whole dose curve; as a rule, active = well fitted curve in the direction sought with a large enough effect; inconclusive = small, poorly fitted or top-dose-only effect, or another doubt; inactive = no such curve, though single readings can be large; an effect the other way counts as inactive or inconclusive. Potency is the fitted concentration of half-maximal effect.
SMILES,Vif-APOBEC3G blk,Epigenetic derep,Vif-A3F inh,PINK1 modulator
N#CC(C(=O)NCCc1ccccc1)c1nc2ccccc2nc1N1CCCCC1 (stereo not given),-13.8%,4.3%,-18.6%,5.2%
CCN1C/C(=C/c2ccc(N3CCOCC3)cc2)C(=O)/C(=C/c2ccc(N3CCOCC3)cc2)C1,10µM*,?,25.1µM*,3.5%
CCSc1nsc(NC(=O)Nc2ccc(F)cc2F)n1,3.9%,/,-11.7%,22.4µM*
COc1ccc(S(=O)(=O)NCc2nc(N3CCCC3)c3cccc(C)c3n2)cc1OC,/,/,/,0.0%
N#CC1=C(S)N(c2ccccc2)C(c2ccc(-c3cccc(Cl)c3)o2)NC1=O (stereo not given),-5.9%,4.1%,7.08µM*,0.9%
COc1cc(/C=C/CN2CCOc3ccc(C(O)c4cccnc4)cc3C2)ccc1O (stereo not given),/,/,/,0.5%
Cn1cc(C2=C(c3ccc(Cl)cc3Cl)C(=O)NC2=O)c2ccccc21,?,14.1µM*,?,2.1%
COc1ccc2nc(SCC(=O)Nc3ccc4sc(C)nc4c3)c(C#N)cc2c1,-6.5%,3.55µM*,22.4µM*,16.0%
Clc1ccccc1C1CC(c2ccccc2)=Nc2ccccc2N1 (stereo not given),-22.3%,0.0%,20µM*,18.3%
CCOC(=O)N1CCN(C(=O)c2ccc(-c3ccccc3OC)nc2N2CCC(N3CCCC(CO)C3)CC2)CC1 (stereo not given),/,/,/,-0.4%
CCOc1ccc(S(=O)(=O)Nc2ccccc2C(=O)Nc2ccccc2N2CCOCC2)cc1,-2.5%,-4.6%,-2.3%,11.2µM*
CC(C)CC(=O)NC(=S)N(Cc1ccccc1)Cc1ccccc1,-2.9%,1.1%,25.1µM*,8.7%
O=C(Nc1ncc([N+](=O)[O-])s1)c1cccc([N+](=O)[O-])c1,-1.8%,-0.9%,-0.5%,14.1µM*
C[C@@H]1CN(Cc2ccc3c(c2)CN(C(=O)c2ccc(Oc4ccccc4)o2)CCO3)C[C@H](C)O1,/,/,/,2.1%
Cc1c(CN2CCOc3c(O)cc(-c4nc5ccccc5s4)cc3C2)cnn1C,/,/,/,1.2%
COc1ccc(NC(=O)CSc2nnc(C)c3ccccc23)cc1,-28.5%,/,-1.5%,1.6%
Cc1ccc(NC(=O)c2cc3ccccc3oc2=N)cc1,1.2%,/,1.0%,-0.6%
Cc1ccccc1C(=O)Nc1nc(-c2ccc(Br)cc2)ns1,-2.2%,1.1%,-0.1%,25.1µM*
CCn1c2ccccc2c2c3ncc4cccn4c3ccc21,?,3.7%,25.1µM*,16.5%
COc1ccc(NC(=O)CSc2nc(-c3cccs3)cc(C(F)(F)F)c2C#N)cc1,-8.9%,?,?,6.5%
CCC(C)Sc1ccc(-c2nc3cc(C)ccn3c2NC2CCCCC2)cc1 (stereo not given),?,/,11.2µM*,14.1µM*
Cc1ccc(NC(=S)N/N=C2\CCCCC2C)cc1 (stereo not given),?,1.1%,22.4µM*,9.3%
COc1cc(CN2CCOc3ccc(CN4CCC(O)(c5cccnc5)CC4)cc3C2)cc(OC)c1,/,/,/,0.5%
COc1ccc(-c2coc3cc(OC(C)=O)ccc3c2=S)cc1,-5.5%,/,1.2%,17.8µM*
Cc1c(Cc2ccccc2)sc(/N=C/c2c(O)ccc3ccccc23)c1C(N)=O,-27.9%,13.3%,8.91µM*,?
SMILES,Vif-APOBEC3G blk,Epigenetic derep,Vif-A3F inh,PINK1 modulator
CCOc1ccc(OCC)c(Nc2nc3ccc(Cl)cc3n3cnnc23)c1,/,22.4µM*,/,2.0%
CC1=CN2C(=N)/C(=C/c3ccc([N+](=O)[O-])o3)C(=O)N=C2S1,22.4µM*,?,?,?
OCCN1CCN(Cc2ccc3c(c2)CN(Cc2cc4ccccc4o2)CCO3)CC1,/,/,/,-0.6%
CSc1ccccc1NC(=O)CSCc1nc2sc(C)c(C)c2c(=O)[nH]1,-9.1%,/,-30.4%,-2.5%
Nc1ccccc1SC(CC(=O)c1ccccc1)c1ccccc1 (stereo not given),-5.7%,/,?,1.9%
Cn1c(NC(=O)c2cccc(Cn3cc(Cl)cn3)c2)nc2ccccc21,-0.2%,2.4%,-7.9%,11.2µM*
CCN1CCCC1CNCc1cc2c(OC)c(OC)c(OC)cc2nc1N(C)C (stereo not given),/,/,/,0.2%
Cc1c(Cc2ccccc2)sc(/N=C/c2ccc3ccccc3c2)c1C(N)=O,?,8.8%,-19.7%,18.2%
CN1C/C(=C\c2ccc(N3CCOCC3)cc2)C(=O)/C(=C/c2ccc(N3CCOCC3)cc2)C1,?,?,25.1µM*,7.2%
COc1ccc(-c2cc(C(F)(F)F)c(C#N)c(SCC(=O)Nc3nc(C)co3)n2)cc1,-0.5%,-1.0%,?,8.91µM*
Cn1cnnc1Sc1ccc(CN2CCOc3ccc(C4=Cc5ccccc5C4)cc3C2)o1,/,/,/,1.4%
COc1ccc2cc(CN(C(=O)c3cc(C)nn3C)C3CC3)c(-c3ccc(Cl)cc3)nc2c1,/,/,/,1.0%
Cc1ccc(NC(=O)/C(C#N)=C\c2ccc(-c3ccc(Cl)cc3)o2)c(C)c1,-6.2%,3.55µM*,3.16µM*,0.2%
CCOC(=O)/C(C(N)=NCCCO)=C(/O)c1ccccc1,-0.2%,0.1%,-3.7%,14.1µM*
CC(C)N1CCc2c(sc(NC(=O)c3ccc(S(=O)(=O)N(C)C4CCCCC4)cc3)c2C(N)=O)C1,?,?,?,1.7%
Cc1sc2nc(CSCC(=O)Nc3ccccc3C#N)[nH]c(=O)c2c1C,-2.9%,2.0%,12.6µM*,-0.8%
CCN1CCCC1CNCc1cc2ccc(SC)cc2nc1-c1cc(OC)ccc1OC (stereo not given),/,/,/,0.2%
Cn1cc(/C=C2\SC(=S)N(NC(=O)c3ccccc3Cl)C2=O)c2ccccc21,?,0.0%,11.2µM*,0.3%
CCC(COC)NC(=O)c1cnn(-c2ncc3c(n2)-c2ccccc2CC3)c1C (stereo not given),/,/,/,1.3%
Cc1oc(-c2ccccc2NC(=O)C2CCC2)nc1CNC(=O)c1ccc(C#CC(C)(C)O)cc1,/,/,/,2.8%
CCN1CCc2c(sc(NC(=O)c3ccc(S(=O)(=O)N(CCOC)CCOC)cc3)c2C(N)=O)C1,-3.9%,0.6%,1.4%,-4.7%
COc1ccc(C(=O)N/N=C/c2sc(N3CCOCC3)nc2-c2ccccc2)cc1OC,-12.2%,-3.5%,3.9%,2.7%
Cc1cc(C(C)(C)C)cc(C)c1C[n+]1ccc2ccccc2c1,-0.9%,/,-12.2%,44.7µM*
CC(C)OC(=O)c1cc(C(=O)c2cc(F)ccc2O)coc1=N,?,1.6%,11.2µM*,-1.7%
Cc1oc(-c2ccccc2NS(C)(=O)=O)nc1CN(C)Cc1ccc(Cl)cc1,/,/,/,-0.9%
CCc1cc(C(=O)NCCN2Cc3ccccc3OC(c3ccsc3)C2)n(C)n1 (stereo not given),/,/,/,1.1%
CCN1/C(=C/c2ccc3cccc(C)c3[n+]2CC)Sc2ccccc21,?,?,-146.9%,3.98µM*
